# Laboratory results reported in PubChem BioAssay (NCI).
# The panel holds about 83,000 compounds, 20% with a hit somewhere; the sample as a whole holds those more often.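 Percent growth is the endpoint: 0 to 100 indicates growth inhibition (40 means 60% inhibition), 0 means no net growth, and negative values indicate cell death.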 Unmarked numbers belong to inactive results. The source made the active and inactive calls. How the source made its calls: active means growth percent below 10; inactive means the rest.
# Tested on: MALME-3M melanoma
# Experiment: NCI-60 one-dose screen, 48 h (100 = growth as untreated, 0 = no growth, -100 = all killed)
# Conditions: 10 µM unless noted
row,Compound,growth
1,CC[C@H](C)[C@H](N)C(=O)O,103%
2,COc1ccc2c(c1)sc1nc(-c3ccccc3)c(-c3cccc4ccccc34)n12,51.5%
3,Cc1ccc(C)c(NC(=O)c2sc3c(=O)[nH]cnc3c2C)c1,62.6%
4,Cc1ccncc1NC=O,105%
5,COc1ccc(/C(C)=N/NC(=O)CSc2nc3ccccc3c(=O)n2CCc2ccc(S(N)(=O)=O)cc2)cc1,-21.4% (active)
6,COC(=O)OC1C(O[C@H]2C[C@H]3[C@@H]4CC=C5C[C@@H](O)CC[C@]5(C)[C@H]4CC[C@]3(C)[C@H]2[C@H](C)C(=O)CCC(C)C)OCC(O)C1OC1OCC(O)C(O)C1OC(=O)c1ccc(OC)cc1 (some centres undefined),-6.07% (active)
7,O=C1CCCN1C1CCN2CCCc3cccc1c32 (centres undefined),94.2%
8,CC1OC(n2c3ccccc3c3c4c(c5c6ccccc6[nH]c5c32)C(=O)N(CCN[C@H]2CCC[C@@H]2N)C4=O)CC(O)C1O (some centres undefined),45.3%
9,COc1ccc2[nH]cc(C3(c4c[nH]c5ccc(OC)cc45)C(=O)Nc4ccc(F)cc43)c2c1,80.1%
10,c1cc2c(cc1-c1cnc3nonc3n1)OCO2,98.6%
11,Nc1c(C(=O)Nc2cccc(Cl)c2)sc2nc3c(cc12)C(=O)CCC3,49.7%
12,O=C(Nc1ccc(Br)cc1)c1ccc(Cl)c(Cl)c1,48.5%
13,O=C(CSc1nc2c(n1Nc1ccccc1)-c1ccccc1SC2)Nc1nccs1,101%
14,COc1ccc(-c2nc3c(c(-c4ccc(Cl)cc4)nn3-c3ccccc3)c(-c3ccc(O)cc3)c2C#N)cc1,62.6%
15,c1csc(-c2cnc3nonc3n2)c1,100%
16,CC1(C)CC(=O)c2cc3c(N)c(C(=O)Nc4ccc(Cl)cc4)sc3nc2C1,119%
17,CN1C(=O)C(C(=O)/C=C/c2ccccc2C(=O)O)C(=O)N(C)C1=O,103%
18,CC(NC(=O)c1ccccc1)C(=O)Nc1ccccc1 (centres undefined),145%
19,CN1CCC2(CC1)N=C(SCC(=O)Nc1cnc3ccccc3c1)C(c1ccc(Br)cc1)=N2,-75.5% (active)
20,CSc1nc(N)c2[nH]c(-c3cc4ccccc4[nH]c3=O)nc2n1,90.7%

row,Compound,growth
1,C=CC(=O)N1CN(C(=O)C=C)CN(C(=O)C=C)C1,-41.9% (active)
2,CC(C)(C)[Si](C)(C)OC1[C@@H](O[Si](C)(C)C(C)(C)C)[C@@H](CNC(=O)NC(=O)NC(=O)CCl)O[C@H]1n1cnc2c(NC(=O)Nc3ccccc3)ncnc21 (some centres undefined),-78.7% (active)
3,CCCCCCCC/C=C/CCCCCCCC1=NC(C)(C)CN1c1ccccc1,115%
4,CCCCCCCCN(CCCCCCCC)C(=O)CCl,84.8%
5,COc1cc(OC)c(Cl)cc1N,134%
6,CNC(=O)c1c(NC(=O)c2ccc(C(C)C)cc2)sc2c1CCC(=O)C2,-45.3% (active)
7,COc1nccc2c(Sc3ccccc3)nc(N)nc12,137%
8,Nc1c(C(=O)Nc2ccccc2)sc2nc3c(cc12)C(=O)CCC3,76.2%
9,CCC(=O)NC1=C(Cl)C(=O)C(NC(=O)CC)=C(Cl)C1=O,-63.4% (active)
10,CCCCCCCCCCCCC1CCC(=O)O1 (centres undefined),98.2%
11,CCN1C(=O)N(CC)C2C1NC(=O)N2/N=C/C=C/c1ccccc1 (centres undefined),50.6%
12,CN(C)CCCN1c2ccccc2CCc2ccccc21,151%
13,CC(CN1CCN(CC(C)Nc2ccnc3cc(Cl)ccc23)CC1)Nc1ccnc2cc(Cl)ccc12 (centres undefined),-55.5% (active)
14,S=C(S)Oc1cccc2cccnc12,90.9%
15,CCn1c(Cc2ccccc2Nc2c(Cl)cccc2Cl)nnc1SCC(=O)Nc1cccc(OC)c1,94.3%
16,CCc1onc(-c2ccc(OC)cc2)c1-c1ccccc1OCCN(CC)CC,97.7%
17,COc1ccc(-c2cc(-c3ccc(OC)cc3)c3sc(=O)[nH]c3n2)cc1,109%
18,COc1ccc2nc3ccccc3c(NCc3ccc(C)cc3)c2c1,22.1%
19,CS(=O)(=O)c1ccc(C(=O)Nc2ccc(Cl)c(-c3ccccn3)c2)c(Cl)c1,42.4%
